Reference: PubChem BioAssay AID651955 (The Scripps Research Institute Molecular Screening Center, 2012)
Screen size: about 2,400 compounds; about 40 (2%) were called active. Rule as the data show it: active = activation above about 37%; inactive = the rest. Not all results are given here.

Molecular target: Trace amine-associated receptor 1 (Homo sapiens) (UniProt Q96RJ0)
Assay: TAAR1 activation by candidate antagonists – cell-based, fluorescence, counter-screen for TAAR1 antagonist project (AID 651955);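 also: CHO cells stably expressing TAAR1 with calcium dye readout; 0% = DMSO vehicle and 100% = full agonist response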
Conditions: hTAAR1 cell line, agonist mode, at 3 µM, hits give high values

Sequence of Trace amine-associated receptor 1 (Homo sapiens) (Q96RJ0 whole entry, looked up): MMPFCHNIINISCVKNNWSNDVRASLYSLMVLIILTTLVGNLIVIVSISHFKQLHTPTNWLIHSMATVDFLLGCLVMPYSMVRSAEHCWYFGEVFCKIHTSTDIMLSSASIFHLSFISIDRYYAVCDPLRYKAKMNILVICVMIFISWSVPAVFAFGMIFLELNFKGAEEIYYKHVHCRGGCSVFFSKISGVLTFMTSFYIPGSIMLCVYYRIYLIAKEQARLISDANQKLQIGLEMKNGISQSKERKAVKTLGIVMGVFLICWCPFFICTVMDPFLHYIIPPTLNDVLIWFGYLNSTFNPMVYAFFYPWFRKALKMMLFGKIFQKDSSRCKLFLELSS

| Structure (SMILES) | activation |
| --- | --- |
| COC(=O)Cc1nnn2c1[C@H](C)[C@H](c1ccccc1Br)OCC2 | 7.69% (inactive) |
| Cc1onc(-c2c(F)cccc2Cl)c1C(=O)Nc1cccc(S(=O)(=O)N2CCCCC2)c1 | 7.98% (inactive) |
| COc1ccc2[nH]c(=O)c(CN(Cc3cccnc3)S(=O)(=O)c3ccccc3F)cc2c1 | 12.6% (inactive) |
| Cc1cccc(C)c1NC(=O)CNC(=O)C1CCCC1 | 6.49% (inactive) |
| Fc1ccc(/C=N/Nc2nc(-c3cccnc3)nc3ccccc23)cc1 | 3.24% (inactive) |
| CCCCNc1c(-c2cccc(Sc3ccc(OC)cc3)c2)nc2ccccn12 | 6.5% (inactive) |
| Nc1nonc1-n1nnc(C(=O)N/N=C/c2c[nH]c3ccccc23)c1-c1ccccc1 | 2.36% (inactive) |
| C/C(=N\Nc1ncc(Cl)cc1Cl)c1ccc(S(=O)(=O)NCc2ccco2)cc1 | -4.54% (inactive) |
| O=C(N/N=C/c1ccc(OC(=O)c2ccccc2Cl)cc1)c1ccc(O)cc1 | 13.1% (inactive) |
| CCOc1ccc(N2CC(C(=O)N/N=C/c3sccc3C)CC2=O)cc1 (configuration not stated) | 3.12% (inactive) |
| CC(C)N(Cc1ccccc1)C(=O)COC(=O)c1ccccc1SCC(=O)N1CCCC1 | 10.5% (inactive) |
| O=C(N/N=C/c1ccc(Cl)c(Cl)c1)c1ccc2nc[nH]c2c1 | 13.9% (inactive) |
| O=C(CCc1ccccc1)Nc1cccc(-c2nnc(-c3ccco3)o2)c1 | 7.95% (inactive) |
| Oc1ccc(/C=N/Nc2nc(-c3ccccc3F)nc3ccccc23)c(O)c1 | 9.34% (inactive) |
| O=C(Nc1ccc(-c2nnc(-c3ccccc3)o2)cc1)c1ccc(Br)o1 | -1.1% (inactive) |
| CC/C(=N/Nc1ccccc1)c1cnnc(SC)n1 | -4.06% (inactive) |
| CSCCC(NC(=O)COc1ccccc1)C(=O)OCC(=O)c1cc2ccccc2o1 (configuration not stated) | 3.28% (inactive) |
| C=CCC[C@@H](Cc1ccc(F)cc1)C(=O)O[C@H](CNC(=O)[C@H](CC=C)CC(=O)N(CCO)Cc1ccccc1)c1ccccc1 | 2.53% (inactive) |
| COc1ccc(-c2cc(C(=O)Nc3ccccc3O)c3ccccc3n2)cc1 | 16.7% (inactive) |
| COc1ccc(Cl)cc1NC(=O)CCS(=O)(=O)c1cc2c(cc1C)NC(=O)CO2 | 7.53% (inactive) |
| Cc1nc(N2CCN(c3ccccn3)CC2)c2c(C)c(C(=O)Nc3ccc(F)cc3)sc2n1 | 5.28% (inactive) |
| Cn1c2ccccc2c(=O)c2c(=O)n(Cc3ccco3)c(COc3ccccc3)nc21 | 39.4% (active) |
